Bioassay records as filed in PubChem BioAssay.
Compounds with a hit are over-represented: about 0.9% of the library has one in this group of screens.
PPARg SRC3 recr – agonists of human PPARgamma SRC-3 coactivator recruitment. P37231. activation, % at 8 µM. 200,000 compounds, 0.26% hits. biochemical PPARgamma/SRC-3 coactivator recruitment assay; in the data active = activation above about 23%
PPARg SRC-1 ag – PPARgamma-driven SRC-1 recruitment agonism | P37231 | PPARgamma-SRC-1 coactivator recruitment biochemical assay | activation, % at 8 µM | 200,000 compounds, 0.41% hits | AID 631; in the data active = activation above about 19%
PPARg SRC-2 ag – agonists of SRC-2 recruitment by human PPARgamma; P37231; PPARgamma LBD-SRC-2 recruitment, biochemical; activation, % at 8 µM; 200,000 compounds, 0.34% hits
SRC2 TRFRET art – TR-FRET artefact, counter-screen to PPARgamma/SRC-2 agonist assay; stronger effect = higher value; TR-FRET ratio at 8 µM; 200,000 compounds, 0.4% hits; AID 1049; in the data active = TR-FRET ratio above about 2000
SRC1 TRFRET art – TR-FRET artefact, counter-screen to PPARgamma/SRC-1 agonist assay. TR-FRET detection artefact counter-screen, emission ratio; stronger effect = higher value. TR-FRET ratio at 8 µM. 99,000 compounds, 0.34% hits; in the data active = TR-FRET ratio above about 2300
SRC3 TRFRET art – counter-screen for PPARgamma SRC-3 recruitment agonists: TR-FRET artefact; TR-FRET ratio at 8 µM; AID 1048; 99,000 compounds, 0.39% hits; PPARgamma/SRC-3 format; stronger effect = higher value; in the data active = TR-FRET ratio above about 2000
PPARg SRC2 conf – confirmation of agonists of SRC-2 recruitment by human PPARgamma; biochemical SRC-2 recruitment by PPARgamma; 790 compounds, 52% hits; activation, % at 8 µM; shares compounds with PPARg SRC3 recr
PPARg SRC1 conf – confirmation of agonists of SRC-1 recruitment by human PPARgamma; shares compounds with PPARg SRC3 recr; PPARgamma–SRC-1 coactivator recruitment biochemical assay; activation, % at 8 µM; 790 compounds, 43% hits; AID 1300; in the data active = activation above about 20%
PPARg SRC3 ag – human PPARgamma SRC-3 recruitment agonism, confirmation; shares compounds with PPARg SRC3 recr; biochemical PPARgamma-SRC-3 coactivator recruitment, agonist mode; activation, % at 8 µM; 790 compounds, 29% hits; in the data active = activation above about 24%
Large screens that a line does not name were inactive (follow-up assays come after a bar, where shown); ! = repeats disagree. Rule as the data show it, unless noted: active = activation above about 22%; inactive = the rest.

COc1cc(CNc2ccc(N3CCCC3)cc2)cc(Cl)c1OC	none
CCn1c(=O)cc(SCC(=O)N2CCC(C)CC2)c2ccccc21	PPARg SRC3 recr 108, PPARg SRC-1 ag 77, PPARg SRC-2 ag 79, SRC2 TRFRET art 3414 (no result: SRC1 TRFRET art, SRC3 TRFRET art) | PPARg SRC2 conf 44 | PPARg SRC1 conf 29 | PPARg SRC3 ag 29
CC(C)(C)c1ccc(C(=O)O)c(C(=O)c2ccccc2)c1	none
Cc1cc(NC(=O)c2cc(-c3ccc(C)s3)nc3ccccc23)no1	none (no result: SRC1 TRFRET art, SRC3 TRFRET art)
O=C(CN1C(=O)CSc2ccc(S(=O)(=O)N3CCOCC3)cc21)NCc1cccnc1	none
COc1cc(C(=O)NC2=C(C#N)CCC2)cc(OC)c1OC	none
Cc1ccc(-n2c(O)c(C=Nc3ccccc3-c3n[nH]c(=S)[nH]c3=O)c3ccccc3c2=O)cc1C	PPARg SRC3 recr 23, PPARg SRC-1 ag 24, PPARg SRC-2 ag 24, SRC2 TRFRET art 2174, SRC1 TRFRET art 2325, SRC3 TRFRET art 2203 | PPARg SRC2 conf 44 | PPARg SRC1 conf 33 | PPARg SRC3 ag 28
CCCOc1ccc(CNCCCOCC)cc1OC	none
CCN(CC)c1ccc(NC(=O)CSc2nnc(N)s2)cc1C	PPARg SRC-1 ag 20 (no result: SRC1 TRFRET art, SRC3 TRFRET art) | PPARg SRC2 conf inactive | PPARg SRC1 conf inactive | PPARg SRC3 ag inactive
CCc1ccc2nc3c(c(C(=O)O)c2c1)CCC3	none (no result: SRC1 TRFRET art, SRC3 TRFRET art)
CCOC(=O)/C(C#N)=C\N(C)C	none (no result: SRC1 TRFRET art, SRC3 TRFRET art)
COC(=O)c1ccc(C2C(C(=O)c3cc4ccccc4o3)=C(O)C(=O)N2CCCN(C)C)cc1 (stereo unspecified)	PPARg SRC3 recr 29, PPARg SRC-1 ag 22 (no result: SRC1 TRFRET art, SRC3 TRFRET art) | PPARg SRC2 conf 25 | PPARg SRC1 conf 22 | PPARg SRC3 ag inactive
O=c1c(Cl)c(Cl)cnn1-c1ccccc1	none
Cc1nnsc1SCCNC(=O)Nc1ccc(Cl)cc1	none
O=C(CSc1nnc2c3ccccc3c3ccccc3c2n1)Nc1ccccc1F	none (no result: SRC1 TRFRET art, SRC3 TRFRET art)
COC(=O)c1c(NC(=S)Nc2ccccc2Cl)sc(C)c1C	PPARg SRC3 recr 38, PPARg SRC-1 ag 22, PPARg SRC-2 ag 31, SRC2 TRFRET art 2012 (no result: SRC1 TRFRET art, SRC3 TRFRET art) | PPARg SRC2 conf 31 | PPARg SRC1 conf 24 | PPARg SRC3 ag inactive
O=C(Cc1ccccc1)Nn1c(O)c(/C=C2\C=Nc3ccccc32)sc1=S	PPARg SRC-2 ag 24 | PPARg SRC2 conf inactive | PPARg SRC1 conf inactive | PPARg SRC3 ag inactive
N#C/C(=C\c1ccc(N2CCCCC2)o1)C(N)=O	PPARg SRC-1 ag 21 | PPARg SRC2 conf inactive | PPARg SRC1 conf inactive | PPARg SRC3 ag inactive
Nc1ccc(SCC(=O)Nc2cccc([N+](=O)[O-])c2)cc1	none
Cc1ccc(N2C(SCC(=O)O)=NC(=Nc3cccc(C)c3)C23CCCC3)cc1	none
Cc1ccc(S(=O)(=O)Nc2cnn(-c3ccccc3)c(=O)c2Cl)cc1	PPARg SRC3 recr 28, PPARg SRC-1 ag 34, PPARg SRC-2 ag 39, SRC2 TRFRET art 2289, SRC1 TRFRET art 3010, SRC3 TRFRET art 2439 | PPARg SRC2 conf 47 | PPARg SRC1 conf 35 | PPARg SRC3 ag 28
Cc1ccc(/C=C(\C#N)c2nn(-c3ccccc3)c(N)c2C#N)cc1	none
Cc1nc2scc(-c3ccccc3)c2c(=O)n1N=C1C=CC(=O)C=C1	PPARg SRC3 recr 35, PPARg SRC-1 ag 39, PPARg SRC-2 ag 26 | PPARg SRC2 conf 39 | PPARg SRC1 conf 38 | PPARg SRC3 ag 31
COC(=O)c1c(NC(=O)Cc2ccccc2)sc(C)c1C	none (no result: SRC1 TRFRET art, SRC3 TRFRET art)
CNC(=O)NC(=O)CSc1nc(-c2cccs2)c(C#N)c(=O)[nH]1	PPARg SRC3 recr 31, PPARg SRC-1 ag 41, PPARg SRC-2 ag 56, SRC2 TRFRET art 3062, SRC1 TRFRET art 3256, SRC3 TRFRET art 2978 | PPARg SRC2 conf 43 | PPARg SRC1 conf 29 | PPARg SRC3 ag 30
COC(=O)CNc1nc(Cl)nc(Nc2ccc(C)cc2)n1	none
Cc1cc(Br)c2nc3c(c(C(=O)O)c2c1)CCCCC3	PPARg SRC3 recr 50, PPARg SRC-1 ag 53, PPARg SRC-2 ag 98, SRC2 TRFRET art 4070, SRC1 TRFRET art 3214, SRC3 TRFRET art 4157 | PPARg SRC2 conf 67 | PPARg SRC1 conf 43 | PPARg SRC3 ag 47
COc1cc(C(=O)Nc2nnc(-c3sccc3C)s2)cc(OC)c1OC	PPARg SRC-1 ag 29, PPARg SRC-2 ag 24 (no result: SRC1 TRFRET art, SRC3 TRFRET art) | PPARg SRC2 conf 55 | PPARg SRC1 conf 43 | PPARg SRC3 ag 37
CSc1cnn(Cc2ccccc2)c(=O)c1SCc1ccccc1	PPARg SRC3 recr 24, PPARg SRC-2 ag 30, SRC1 TRFRET art 2367 | PPARg SRC2 conf 85 | PPARg SRC1 conf 61 | PPARg SRC3 ag 57
COc1cccc(-c2nnc3sc(-c4ccccc4)nn23)c1	none
CCSc1cnn(-c2ccccc2)c(=O)c1SCC	PPARg SRC3 recr 123, PPARg SRC-1 ag 68, PPARg SRC-2 ag 96, SRC2 TRFRET art 3615 (no result: SRC1 TRFRET art, SRC3 TRFRET art) | PPARg SRC2 conf 65 | PPARg SRC1 conf 41 | PPARg SRC3 ag 47
Cc1cnc(C)c(N2CCN(Cc3nc(-c4ccccc4)no3)CC2)n1	none
O=C(Cc1ccccc1)NCc1ccc2c(c1)OCO2	none (no result: SRC1 TRFRET art, SRC3 TRFRET art)
NS(=O)(=O)c1ccc(CCNC(=O)c2cc(-c3ccccn3)nc3ccc(Br)cc23)cc1	PPARg SRC-1 ag 22, SRC3 TRFRET art 2530 | PPARg SRC2 conf inactive | PPARg SRC1 conf inactive | PPARg SRC3 ag inactive
CCN1CCCC1CNC(=O)CSc1cc(=O)n(C)c2cc(Cl)ccc12 (stereo unspecified)	PPARg SRC3 recr 57.2, PPARg SRC-1 ag 50.5, PPARg SRC-2 ag 51.7, SRC2 TRFRET art 2477 (no result: SRC1 TRFRET art, SRC3 TRFRET art) | PPARg SRC2 conf 38.9 | PPARg SRC1 conf 27.8 | PPARg SRC3 ag 26.7
N#CCCN1CCN(C(=S)c2ccc(-c3ccc(Cl)cc3)o2)CC1	PPARg SRC-1 ag 24 (no result: SRC1 TRFRET art, SRC3 TRFRET art) | PPARg SRC2 conf 31 | PPARg SRC1 conf 28 | PPARg SRC3 ag inactive
COc1ccc(-c2nnc(SCc3c(C)noc3C)o2)cc1	none
O=C(CNCC1CCCO1)NCc1ccco1 (stereo unspecified)	none
O=C(c1cc(-c2cccs2)nc2ccccc12)N1CCN(c2ccccc2)CC1	none
CCOC(=O)c1sc2nc(C)[nH]c(=S)c2c1C	PPARg SRC-1 ag 25, PPARg SRC-2 ag 35, SRC2 TRFRET art 2175, SRC1 TRFRET art 2663, SRC3 TRFRET art 2353 | PPARg SRC2 conf 30 | PPARg SRC1 conf 23 | PPARg SRC3 ag inactive
C(=N\Nc1nc2ccccc2[nH]1)/c1ccc2c(c1)OCO2	PPARg SRC-1 ag 22, SRC2 TRFRET art 2021 | PPARg SRC2 conf inactive | PPARg SRC1 conf inactive | PPARg SRC3 ag inactive
O=C(O)c1ccc(CSc2nnc(-c3cccnc3)n2-c2ccc(Br)cc2)cc1	none
CCCCC(CC)Cn1c(N)c(C#N)c2nc3ccccc3nc21 (stereo unspecified)	none (no result: SRC1 TRFRET art, SRC3 TRFRET art)
